Records with an inconclusive call do not appear. Calls of active or inactive are those of the source. The call rests on the fitted dose curve; in most records, active means well fitted inhibition curve with a large enough effect in the polarisation, with a control signal flat (not every such curve was filed as active); inconclusive means small, poorly fitted or top-dose-only effect, or effect the other way, or a change in a side signal; inactive means no such curve, though single readings can be large or run the other way; the % refers to the polarisation.
On the % scale 0 is the no-effect control and ±100 the full control effect; potency means the concentration at half of the fitted maximal effect.

This experiment can be described thus: Confirmation of Inhibitors Targeting the Menin-MLL Interaction in MLL Related Leukemias: Competition With Texas Red Labeled MLL-derived Mutant Peptide. The conditions noted are these: fluorescence polarization, Texas Red MLL peptide displacement; series mostly up to 94.6 µM; FP change, negative = inhibition: at the top concentration. An excerpt: qHTS Assay for Inhibitors Targeting the Menin-MLL Interaction in MLL Related Leukemias
NIH Chemical Genomics Center [NCGC]
NIH Molecular Libraries Probe Centers Network [MLPCN]
Assay Submitter (PI): Jolanta Grembecka, Tomasz Cierpicki, University of Virginia
Translocations of the MLL (Mixed Lineage Leukemia) gene are frequently found in human leukemias affecting both children and adults. Fusion of MLL to one of more than 60 genes results in generation of oncogenic proteins upregulating Hox genes, which are vital to blood cell development. Patients harboring fusion of the MLL gene suffer from aggressive leukemias and respond poorly to available therapies. All of the oncogenic fusion proteins have a preserved N-terminal fragment of MLL that has been identified to interact with menin. It has been recently discovered that association with menin is critical to the leukemogenic activity of the MLL fusion oncoproteins. Selective targeting of the menin-MLL interaction could provide an attractive therapeutic approach to develop novel drugs for MLL-related leukemias. Small molecules blocking the menin-MLL interaction should reverse the oncogenic potential of MLL fusion proteins.
We have developed and optimized a fluorescence polarization-based assay for the identification of Menin-MLL inhibitors. The assay was run employing two different MLL-derived peptides. The present assay uses a 12 amino acid peptide labeled with fluorescein at its N-terminus. This peptide consists of the menin high affinity binding motif from MLL and is potently bound by menin. Another peptide with a mutated sequence, labeled with Texas Red, was used in parallel as a less stringent screen for inhibitors.
The present assay was run to confirm the activity of hits from the primary screen using the peptide with a mutated sequence, labeled with Texas Red.
The Menin protein, the MLL-wild type (w.t.) derived peptide (N-terminal 12 amino acids), the MLL-derived peptide labeled with Texas Red and the MLL-w.t. peptide labeled with Fluorescein were kindly supplied by laboratory of Dr. Jolanta Grembecka, University of Virginia. All protein and peptide solutions were stored in single use aliquots at -80C. The Eu3+ Cyrptate-conjugated mouse monoclonal antibody anti-6 Histidine (Eu3+-AB) and the Streptavidin-XL665 conjugate (XL665) were purchased from Cisbio International (Bedford, MA). All antibody and XL665 conjugate solution stocks were stored in single use aliquots at -20C. The Buffer components for all assays were purchased from Sigma-Aldrich (St. Louis, MO) and Invitrogen (Carlsbad, CA).
1. FP reaction buffer: 50 mM Tris-HCl pH 7.5, 50 mM NaCl, 1mM DTT.
Before use, 0.05% BSA is added.
2. Menin protein, MLL-w.t. labeled with fluorescein, MLL-mutant peptide labeled with texas red.
Stored in singe use aliquots at -80C.
3. MLL-w.t. unlabeled peptide as positive control: 10 uM final in FP buffer.
1. Prepare Menin at 200 nM, MLL-w.t.-fluorescein at 25 nM, and MLL-mutant-texas red at 50 nM mixture in FP buffer.
2. Prepare Menin at 200 nM, MLL-w.t.-fluorescein at 25 nM, MLL-mutant-texas red at 50 nM, and 10 uM MLL-w.t. unlabeled mixture in FP buffer.
3. Prepare MLL-w.t.-fluorescein at 25 nM and MLL-mutant-texas red at 50 nM mixture in FP buffer.
3. Dispense 4 ul per well of reagent in step 1 in columns 2, 4 - 48 in a black 1536 well plate, dispense 4 ul per well of reagents from steps 2 and 3 in columns 1 and 3 respectively. Incubate plate at ambient for 15 minutes.
4. Transfer 23 nl per well of compound to plate and incubate at ambient for 1 hr.
5. Read fluorescence polarization for each label using the PerkinElmer Envision.
Envision protocol for fluorescein: FITC FP Dual Enh Mirror, Excitation filter 480, Emission filter (1) P-pol 535, Emission filter (2) S-pol 535
Envision protocol for texas red: FP Dual Enh Mirror, Excitation filter 555, Emission filter (1) P-pol 632, Emission filter (2) S-pol 632
Consider `O=C1CCNc2c(Cl)cc(Cl)cc21`, for which the “FP change, negative = inhibition” value was 10% (inactive).
For the compound `O=C(CC(=O)c1ccccc1)Nc1cc(C(F)(F)F)ccc1Cl`, the “FP change, negative = inhibition” value is 49.2% (inactive).
On the same count and under the same terms, under `CCc1nn(C)c2c(=O)c(=O)c2n(C)[nH]1` stands -13% (inactive); under `Cn1c(=O)n(C)c2cc3[nH]cnc3cc21`, 10.9% (inactive); under `COc1ccc(N(CC(=O)NC2CC3CCC2C3)S(=O)(=O)c2ccc(C)cc2)cc1OC` (stereo not given), 29.4% (inactive).
Still for that read-out and setting: the figure for `COc1ccccc1N(CC1CO1)S(=O)(=O)c1ccccc1` (stereo not given) is 6.9% (inactive); for `COc1ccc(-c2cc(=O)c3c(O)cc(O)c(-c4cc(-c5cc(=O)c6c(O)cc(O)cc6o5)ccc4OC)c3o2)cc1` it is 47.8% [at 288 µM] (inactive).
Take `Cc1cc(C)c2c(=O)cc(C(=O)NCc3ccccc3)oc2c1`: the “FP change, negative = inhibition” value is 52.9% [at 288 µM] (inactive).
Still for that read-out and setting: under `Cc1c(F)cccc1NS(=O)(=O)c1ccc2c(c1)c(C)cc(=O)n2C` stands -11.4% (inactive); under `NC(=O)c1cc2ccccc2o/c1=N/NC(=O)c1cccc(F)c1`, -15.5% (inactive).
With `O=C(Nc1ccc(F)c(Cl)c1)c1cc(-c2ccco2)on1`, the Potency was 31.7 µM (active).
For `OC(c1ccccn1)(c1ccccn1)c1ccccn1`, the “FP change, negative = inhibition” value is -1.99% [at 288 µM] (inactive).
On to `O=C(NCC1CCCO1)c1ccc(OC2CCN(C(=O)C3CC3)CC2)cc1` (stereo not given), for which the “FP change, negative = inhibition” value was 14.1% (inactive).
Still for that read-out and setting: under `Cc1nc(C)c(-c2ccc(SCc3ccccc3F)nn2)s1` stands 20.8% (inactive); under `COc1ccccc1/C=N/n1c(N)c(S(=O)(=O)c2cccs2)c2nc3ccccc3nc21`, 34.1% [at 288 µM] (inactive).
Same read-out and setting: the figure for `CC(c1cc2ccccc2s1)N(O)C(N)=O` (stereo not given) is 1.99% [at 288 µM] (inactive).
Consider `Cc1ccc(S(=O)(=O)c2cc(OC(=O)c3ccco3)ccc2OC(=O)c2ccco2)cc1`, for which the “FP change, negative = inhibition” value was 33.4% [at 288 µM] (inactive).
As for `N=C1c2ccccc2CN1c1ccc(N2CCOCC2)c(S(=O)(=O)Nc2ccc(Cl)cc2)c1`, the Potency was 141 µM (active).
Take `Cc1ccc(NC(=O)C(C)N2C(=O)c3ccccc3C2=O)c(C)c1` (stereo not given): the “FP change, negative = inhibition” value is 11.7% (inactive).
Still for that read-out and setting: under `c1ccc2c(c1)nc(N1CCOCC1)c1c3ccccc3[nH]c21` stands 41.2% [at 288 µM] (inactive); under `COc1ccccc1C(=O)Nc1ccccc1SC(=O)c1ccccc1OC`, 26.9% [at 288 µM] (inactive); under `N#CC1=C(N)OC2=C(C(=O)CC(c3ccco3)C2)C1c1ccc(OCc2c(F)cccc2Cl)cc1` (stereo not given), 66.6% [at 288 µM] (inactive).
With `NC(=O)[C@@H]1CCCNc2c(I)cc([N+](=O)[O-])cc2C(=O)N[C@@H](CCCN=C(N)N)C(=O)N[C@@H](CCCN=C(N)N)C(=O)N1`, the Potency is 141 µM (active).
For `COc1cc(SC)ccc1C(=O)Nc1cccc(C2OCCCO2)c1`, the “FP change, negative = inhibition” value was -15.2% [at 288 µM] (inactive).
Consider `O=C1Cc2ccccc2Sc2c(OCCN3CCCCC3)cccc21`, for which the Potency is 126 µM (active).
For the compound `CN[C@H]1[C@H](O)[C@@H](O[C@@H]2[C@H](O)[C@@H](O[C@H]3OC(CN)=CC[C@H]3N)[C@@H](N)C[C@H]2N)OC[C@@]1(C)O`, the “FP change, negative = inhibition” value was -11.3% (inactive).
On the same count and under the same terms, the figure for `Cc1nn(-c2ccccc2)c2nc(N)c(C(N)=O)cc12` is -10.8% (inactive).
Turning to `O=C(/C=C/c1ccccc1)Nc1nnc(SCC(=O)c2ccc3ccccc3c2)s1`, the Potency is 17.8 µM (active).
Regarding `COc1ccc(OC)c(C(c2c(C)[nH][nH]c2=O)c2c(C)[nH][nH]c2=O)c1`, the “FP change, negative = inhibition” value is -9.46% [at 288 µM] (inactive).
On to `O=S(=O)(NCCc1c[nH]c2ccccc12)c1ccccc1`, for which the “FP change, negative = inhibition” value was 2.62% [at 288 µM] (inactive).
The same measure, in the same setting: the figure for `COCC(=O)Nc1cccc2ccccc12` is -27.4% (inactive); for `COc1cc(OC)c2ccc(=O)oc2c1C(CCN1CCOCC1)c1ccc(N(C)C)cc1` (stereo not given) it is 32.5% (inactive); for `C=C(C)CNC(=S)Nc1cccc2cnccc12` it is 5.3% (inactive).
Same read-out and setting: the figure for `COc1ccc(CC(=O)Nc2ccc(-c3nnc(-c4ccccc4)o3)cc2)cc1` is 36.9% (inactive); for `COC(=O)c1cc(CNC(=O)CCCSc2ccccc2)ccc1OC` it is 19.6% (inactive); for `C/C(=N\NC(=O)c1nnn(-c2nonc2N)c1C)c1ccc(-c2ccccc2)cc1` it is 34.5% (inactive).
Consider `Cc1sc2ncnc(NC3CCN(Cc4ccccc4)CC3)c2c1C`, for which the Potency was 28.2 µM (active).
For `O=C(c1cc2c(=O)n3ccccc3nc2s1)N1CCOCC1`, the “FP change, negative = inhibition” value is -18.6% [at 288 µM] (inactive).
Consider `CCc1ccccc1NC(=O)COc1cccc(-n2cnnn2)c1`, for which the “FP change, negative = inhibition” value was -3.61% [at 288 µM] (inactive).
Still for that read-out and setting: the figure for `CCOC(=O)Cn1cnc2scc(-c3ccc(C)c(C)c3)c2c1=O` is -11.2% (inactive).

(Values after PubChem BioAssay AID2782 (National Center for Advancing Translational Sciences (NCATS), 2010).)
